Drawing on PubChem BioAssay, this text covers growth inhibition, inhibition and outcome for 20 compounds.

The term inhibition denotes the change of the read-out against control, counted positive when it falls.

Experiment [1] is described as follows: antimalarial activity against Dd2 strain (AID 2302;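 active means growth inhibition above 50% at the single 2 µM test dose, taken to imply half-maximal potency below 2 µM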;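 further: 0% = DMSO untreated growth and 100% = chloroquine plus artemisinin killed control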). To be noted: P. falciparum Dd2 in RBCs, LDH growth readout, 72 h; at 2 µM; stronger effect = higher value.
Experiment [2] is described as follows: human hepatoma cell viability loss – ATP luminescence, cytotoxicity control for P. falciparum antimalarial project, primary screen (AID 2303;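 active means inhibition above 50%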;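 further: 0% = DMSO wells and 100% = digitonin-killed cells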). As to conditions: HepG2 viability, 24-48 h, at 10 µM, stronger effect = higher value.
Experiment [3] deals with L-lactate dehydrogenase (Plasmodium falciparum (isolate CDC / Honduras)) (UniProt Q27743). The experiment is described as follows: PfLDH activity inhibition – cell lysate, 3D7 strain, counter-screen for P. falciparum growth inhibition project (AID 2304).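 Further: 0% = vehicle and 100% = reference inhibitor.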 As to conditions: P. falciparum 3D7 crude extract, LDH APAD/NBT absorbance; at 2 µM; stronger effect = higher value. (In general: The purpose of a counterscreen is to sort out artefacts and off-target activity.)
Chain of L-lactate dehydrogenase (Plasmodium falciparum (isolate CDC / Honduras)) (Q27743 whole entry, looked up): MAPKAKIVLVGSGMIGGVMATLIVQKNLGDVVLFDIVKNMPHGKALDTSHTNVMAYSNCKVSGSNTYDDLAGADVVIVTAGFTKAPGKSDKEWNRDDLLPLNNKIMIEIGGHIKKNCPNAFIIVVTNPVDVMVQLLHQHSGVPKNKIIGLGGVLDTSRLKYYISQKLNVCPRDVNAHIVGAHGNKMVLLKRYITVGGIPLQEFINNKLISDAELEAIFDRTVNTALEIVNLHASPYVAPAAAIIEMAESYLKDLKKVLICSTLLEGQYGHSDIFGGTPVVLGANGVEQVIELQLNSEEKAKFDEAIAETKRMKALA

Experiment [4] in a line: inhibition of 3D7 malaria parasite growth – strain 3D7 (AID 2306).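 Further: 0% = DMSO wells and 100% = chloroquine plus artemisinin control wells.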 As to conditions: P. falciparum 3D7 erythrocytic growth, LDH absorbance, 72 h; at 2 µM; stronger effect = higher value.
The target of experiment [5] is Calcium-dependent protein kinase 1 (Plasmodium falciparum (isolate 3D7)) (UniProt P62344). The experiment is described as follows: PfCDPK1 kinase inhibitors, biochemical, TCAMS library (AID 1159585; cut-off not given, nearly all actives have IC50 up to about 0.98 µM;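 further: inhibitors leave more ATP so luminescence rises with inhibition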). As to conditions: recombinant PfCDPK1, Kinase-Glo ATP depletion luminescence. (Kinase-Glo reads ATP consumption through a luciferase reaction.)
Chain of Calcium-dependent protein kinase 1 (Plasmodium falciparum (isolate 3D7)) (P62344 whole entry, looked up): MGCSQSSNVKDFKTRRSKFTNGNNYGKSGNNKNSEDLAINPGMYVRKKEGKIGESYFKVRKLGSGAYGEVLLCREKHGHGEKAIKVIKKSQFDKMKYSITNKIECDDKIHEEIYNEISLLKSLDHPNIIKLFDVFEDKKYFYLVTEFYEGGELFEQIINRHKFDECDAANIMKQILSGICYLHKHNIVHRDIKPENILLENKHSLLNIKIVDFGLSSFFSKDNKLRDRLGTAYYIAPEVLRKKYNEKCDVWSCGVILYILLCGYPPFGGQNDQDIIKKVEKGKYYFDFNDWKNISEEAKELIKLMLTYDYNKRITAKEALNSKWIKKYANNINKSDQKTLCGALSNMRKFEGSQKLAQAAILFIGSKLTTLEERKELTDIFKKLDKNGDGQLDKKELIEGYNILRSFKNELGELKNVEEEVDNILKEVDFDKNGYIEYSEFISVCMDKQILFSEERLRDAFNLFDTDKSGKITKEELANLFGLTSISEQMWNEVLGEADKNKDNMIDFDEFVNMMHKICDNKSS
Experiment [6] concerns the target Plasmodium falciparum protein kinase 6 (PK6, PF3D7_1337100) (UniProt Q8IDW1). The experiment is described as follows: PfPK6 kinase inhibitors, biochemical, TCAMS library (AID 1159586). To be noted: recombinant PfPK6, Kinase-Glo ATP depletion luminescence.
The target of experiment [7] is Protein kinase 7 (PK7), Plasmodium falciparum 3D7 (PF3D7_0213400) (UniProt Q7YTF7). The experiment is described as follows: inhibition of Plasmodium PK7 catalytic activity – biochemical, TCAMS antimalarial set, Kinase-Glo luminescence (AID 1159587). To be noted: recombinant PfPK7, Kinase-Glo ATP depletion luminescence.
Chain of Protein kinase 7 (PK7), Plasmodium falciparum 3D7 (PF3D7_0213400) (Q7YTF7 1-343): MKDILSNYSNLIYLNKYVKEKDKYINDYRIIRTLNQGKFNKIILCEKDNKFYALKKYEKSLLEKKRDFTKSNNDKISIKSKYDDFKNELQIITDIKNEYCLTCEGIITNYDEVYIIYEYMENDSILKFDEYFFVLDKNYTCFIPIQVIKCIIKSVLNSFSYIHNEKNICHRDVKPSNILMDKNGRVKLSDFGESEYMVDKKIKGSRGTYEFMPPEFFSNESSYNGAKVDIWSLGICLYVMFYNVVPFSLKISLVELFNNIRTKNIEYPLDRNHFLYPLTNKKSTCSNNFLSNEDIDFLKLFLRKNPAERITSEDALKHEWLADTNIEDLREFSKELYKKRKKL
Experiment [8] deals with Calcium-dependent protein kinase 4 (Plasmodium falciparum (isolate 3D7)) (UniProt Q8IBS5). The experiment in a line: PfCDPK4 kinase inhibitors, biochemical, TCAMS library (AID 1159588; cut-off not given, nearly all actives have IC50 up to about 0.91 µM). As to conditions: recombinant PfCDPK4, Kinase-Glo ATP depletion luminescence.
Chain of Calcium-dependent protein kinase 4 (Plasmodium falciparum (isolate 3D7)) (Q8IBS5 whole entry, looked up): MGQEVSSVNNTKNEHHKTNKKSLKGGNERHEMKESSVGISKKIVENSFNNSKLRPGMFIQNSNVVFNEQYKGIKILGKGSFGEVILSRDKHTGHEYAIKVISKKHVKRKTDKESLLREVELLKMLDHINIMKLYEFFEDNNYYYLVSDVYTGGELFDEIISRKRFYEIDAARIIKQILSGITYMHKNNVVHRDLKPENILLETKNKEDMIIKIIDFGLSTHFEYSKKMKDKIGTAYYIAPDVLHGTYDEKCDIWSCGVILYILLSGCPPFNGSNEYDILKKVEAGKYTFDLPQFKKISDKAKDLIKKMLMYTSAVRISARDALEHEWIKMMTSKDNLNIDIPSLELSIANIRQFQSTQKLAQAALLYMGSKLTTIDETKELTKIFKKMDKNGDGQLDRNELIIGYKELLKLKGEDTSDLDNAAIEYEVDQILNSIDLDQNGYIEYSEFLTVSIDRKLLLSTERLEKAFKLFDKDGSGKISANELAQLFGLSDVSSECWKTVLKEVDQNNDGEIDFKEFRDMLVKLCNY

A number with no mark means an inactive call. For some of these results: Measured potencies and affinities stand elsewhere. Activity calls are given as the source filed them. Unless noted, how the calls were made is not given here.

Chain of Plasmodium falciparum protein kinase 6 (PK6, PF3D7_1337100) (Q8IDW1 1-305): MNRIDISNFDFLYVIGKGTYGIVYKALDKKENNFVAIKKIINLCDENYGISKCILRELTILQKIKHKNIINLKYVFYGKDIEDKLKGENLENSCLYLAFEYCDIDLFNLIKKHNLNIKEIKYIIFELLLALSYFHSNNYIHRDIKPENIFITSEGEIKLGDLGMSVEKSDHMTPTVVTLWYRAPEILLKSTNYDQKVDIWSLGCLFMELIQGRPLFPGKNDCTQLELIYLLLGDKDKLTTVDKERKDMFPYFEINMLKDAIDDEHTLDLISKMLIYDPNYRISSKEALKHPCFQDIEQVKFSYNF

In the case of `CC(C)(C)c1nn(-c2ccccc2)c2[nH]c(=O)c(CNC3CCCC3)cc12`, the growth inhibition in experiment [1] was 70% (active); in experiment [4] it was 100% (active). Besides, the inhibition in experiment [2] is 7%; in experiment [3] it was 5%. Also, the outcome in experiment [5], in experiment [6], in experiment [7] and in experiment [8] was inactive.

In the case of `CN(C)CCOc1ccc2c(c1)CN(C)CC2c1ccccc1` (stereo not given), the growth inhibition in experiment [1] was -1%; in experiment [4], 91% (active). In addition, the inhibition in experiment [2] is 15%; in experiment [3], -2%. The outcome in experiment [5], in experiment [6], in experiment [7] and in experiment [8] was inactive.

Take `CCOC(=O)c1[nH]c2ccc(F)cc2c1NC(=O)CN1CCN(c2cccc(C(F)(F)F)c2)CC1`: the growth inhibition in experiment [1] was 90% (active); in experiment [4], 96% (active). The results for the inhibition in experiment [2] and in experiment [3] were 12% and -2%, respectively. In addition, the outcome in experiment [5], in experiment [6], in experiment [7] and in experiment [8] was inactive.

Regarding `O=C(C=Cc1ccc(Cl)c(Cl)c1)NCCCCCN1CCC(CCNC(=O)c2cccc3ccccc23)CC1`, the figures for the growth inhibition in experiment [1] and in experiment [4] were -1% and 85% (active), respectively. Further, the inhibition in experiment [2] was 17%; in experiment [3], 4%. Further, the outcome in experiment [5], in experiment [6], in experiment [7] and in experiment [8] was inactive.

On to `Cc1ccc(NC(=O)NC2CCN(c3ccnc4ccccc34)CC2)cc1`, for which the growth inhibition in experiment [1] was 52% (active); in experiment [4] it was 97% (active). The inhibition in experiment [2] is 21%; in experiment [3], -6%. In addition, the result in experiment [5], in experiment [6], in experiment [7] and in experiment [8] was inactive.

In the case of `Cc1cc(-c2cccc(CNC3CCN(C)CC3)c2)ccc1S(=O)(=O)NC1CCC1`, the growth inhibition is 96% (active) in experiment [1] and 101% (active) in experiment [4]. In addition, the inhibition is 33% in experiment [2] and 3% in experiment [3]. Also, the outcome in experiment [5], in experiment [6], in experiment [7] and in experiment [8] was inactive.

Turning to `CCNc1cc(C(=O)N[C@@H](Cc2ccccc2)[C@H](O)CNCc2cc(OC)cc(OC)c2)cc(N2CCCC2=O)c1`, the growth inhibition in experiment [1] was 75% (active); in experiment [4], 100% (active). The figures for the inhibition in experiment [2] and in experiment [3] were -7% and 2%, respectively. For the same compound, the result in experiment [5], in experiment [6], in experiment [7] and in experiment [8] was inactive.

For the compound `O=C(Nc1ccc(OC2CCN(Cc3ccc(F)cc3)CC2)c(Cl)c1)c1ccco1`, the growth inhibition in experiment [1] and in experiment [4] was 95% (active) each time. Besides, the inhibition in experiment [2] is 2%; in experiment [3], -4%. The outcome in experiment [5], in experiment [6], in experiment [7] and in experiment [8] was inactive.

As for `COc1ccc2nccc([C@@H](O)CN3CCC(NCc4ccc5c(c4)NC(=O)CO5)CC3)c2c1`, the growth inhibition in experiment [1] is 6%; in experiment [4], 99% (active). The inhibition in experiment [2] was 1%; in experiment [3], 5%. Moreover, the result in experiment [5], in experiment [6], in experiment [7] and in experiment [8] was inactive.

As for `CC(C)=C(C(=O)OCc1ccccc1)N1C(=O)[C@@H](NC(c2ccccc2)(c2ccccc2)c2ccccc2)[C@H]1[S@@](=O)CC(=O)OC(C)(C)C`, the growth inhibition in experiment [1] is 78% (active); in experiment [4], 92% (active). Moreover, the inhibition in experiment [2] was -2%; in experiment [3], -4%. The result in experiment [5], in experiment [6], in experiment [7] and in experiment [8] was inactive.

Turning to `CN1CCC(NCCS(=O)(=O)c2cccc(Nc3ccc(-c4cccc(F)c4)cn3)c2)CC1`, the figures for the growth inhibition in experiment [1] and in experiment [4] were -3% and 99% (active), respectively. The inhibition in experiment [2] was 27%; in experiment [3] it was 5%. The outcome in experiment [5], in experiment [6], in experiment [7] and in experiment [8] was inactive.

Regarding `CC(C)c1ccc2c(c1)c(SC(C)(C)C)c(CC(C)(C)C#N)n2Cc1ccc(Cl)cc1`, the growth inhibition is 95% (active) in experiment [1] and 96% (active) in experiment [4]. Moreover, the inhibition in experiment [2] was -3%; in experiment [3] it was 8%. The result in experiment [5], in experiment [6], in experiment [7] and in experiment [8] was inactive.

Take `CCN(CCCN1CCCCC1)c1cc(C)nc(Nc2cccc(C(F)(F)F)c2)n1`: the growth inhibition was 88% (active) in experiment [1] and 102% (active) in experiment [4]. Further, the inhibition is 25% in experiment [2] and 5% in experiment [3]. Moreover, the outcome in experiment [5], in experiment [6], in experiment [7] and in experiment [8] was inactive.

As for `CCC(NC(=O)c1ccccc1NC(=O)c1ccc(C)cc1)C(=O)OC` (stereo not given), the growth inhibition in experiment [1] was 86% (active); in experiment [4], 95% (active). Further, the inhibition in experiment [2] was -4%; in experiment [3], 3%. Also, the result in experiment [5], in experiment [6], in experiment [7] and in experiment [8] was inactive.

On to `C=CCOC(=O)N1CCC(CNCc2cccc(-c3cccc(-c4nc5c(C)cccc5[nH]4)c3)c2)C1` (stereo not given), for which the growth inhibition is 69% (active) in experiment [1] and 102% (active) in experiment [4]. The inhibition in experiment [2] was 22%; in experiment [3], -2%. The outcome in experiment [5], in experiment [6], in experiment [7] and in experiment [8] was inactive.

`CCCCc1cc(NCC)nc(Nc2ccc(F)cc2)n1`: the growth inhibition is 56% (active) in experiment [1] and 98% (active) in experiment [4]. For the same compound, the inhibition in experiment [2] was 33%; in experiment [3], -1%. Also, the result in experiment [5], in experiment [6], in experiment [7] and in experiment [8] was inactive.

For `CC(=O)Nc1ncc(C(=O)Nc2cccc(-c3ccc(-c4nc5c(C)cccc5[nH]4)cc3)c2)s1`, the figures for the growth inhibition in experiment [1] and in experiment [4] were 78% (active) and 101% (active), respectively. The inhibition in experiment [2] is 69% (active); in experiment [3], 3%. The outcome in experiment [5], in experiment [6], in experiment [7] and in experiment [8] was inactive.

As to `COc1ccc(S(=O)(=O)Nc2ccc(C(=O)NCc3ccc(C(F)(F)F)cc3)cc2)cc1N1CCN(CC2CC2)CC1`, the growth inhibition in experiment [1] was 1%; in experiment [4] it was 95% (active). Also, the results for the inhibition in experiment [2] and in experiment [3] were 34% and 2%, respectively. Besides, the result in experiment [5], in experiment [6], in experiment [7] and in experiment [8] was inactive.

Regarding `O=C(Cn1c(=O)oc2ccccc21)N1CCC(n2c(=O)n(CCCN3CCOCC3)c3ccccc32)CC1`, the figures for the growth inhibition in experiment [1] and in experiment [4] were 101% (active) and 99% (active), respectively. Further, the inhibition in experiment [2] was 11%; in experiment [3] it was 5%. Besides, the result in experiment [5], in experiment [6], in experiment [7] and in experiment [8] was inactive.

As to `COc1cccc(CCNCCCCCCNCCc2ccc(Cl)cc2)c1`, the values for the growth inhibition in experiment [1] and in experiment [4] were 3% and 100% (active), respectively. Moreover, the inhibition was 32% in experiment [2] and -1% in experiment [3]. Besides, the outcome in experiment [5], in experiment [6], in experiment [7] and in experiment [8] was inactive.
